We go through 39 compounds from PubChem BioAssay (Tox21).

SMILES strings stand for the structures. Values joined by “and” are separate entries in the source; they are usually repeats but may differ in a detail not shown here. Equal entries are not always repeated. Records with an inconclusive call do not appear. Entries that show only a call come without a potency. Some structures have more than one record in an assay (separate samples or runs), and their calls can disagree. Active and inactive are the calls of the source. The call rests on the fitted dose curve; in most records, active means well fitted curve in the direction sought with a large enough effect in the repeat runs; inconclusive means weak or mixed curves; inactive means no such curve, though single readings can be large; an effect the other way counts as inactive or inconclusive.
Potency means the concentration at half of the fitted maximal effect.

One assay in a line: A CellTox Green Cytotoxicity Assay to monitor cytotoxicity in HEK293 cells - 40 hour (AID 1224871). Further: nearly all actives have a fitted effect of over 45% in size. The note with it: CellTox Green fluorescence; series mostly up to 76.8 µM; cytotoxicity increase: at the top concentration. Summed up: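 Read-out: fluorescence of a cell-impermeant cyanine dye staining DNA of dead cells, proportional to cytotoxicity. HEK293, 600 cells/well with reagent, compound (23 nL DMSO) added after 5 h; reads at 0, 8, 16, 24, 32, 40 h.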
Take `NNc1ccc(C(=O)O)cc1`: the Potency entry is “inactive”.
The same measure, in the same setting: the same measure for `O=C(OCc1ccccc1)c1ccccc1O`: “inactive”.
On to `NC=O`, for which the “cytotoxicity increase” value is 2.05% (inactive).
As to `Cc1cc2nc3c(=O)[nH]c(=O)nc-3n(C[C@H](O)[C@H](O)[C@H](O)CO)c2cc1C`, the Potency is 43.2 µM (active) and 40.5 µM (active) and 10.4 µM (active).
The same measure, in the same setting: in the case of `Nc1ncnc2nc[nH]c12` it was “inactive”.
Same read-out and setting: the same measure for `CC(CCC(=O)O)(c1ccc(O)cc1)c1ccc(O)cc1`: “inactive”; for `C=C(C)C1CC=C(C)CC1` (centres undefined): “inactive”.
On the same count and under the same terms, the same measure for `Cc1[nH]c(=O)c(C#N)cc1-c1ccncc1`: “inactive”; for `O=C(c1ccccc1)c1ccc(O)cc1O`: “inactive”.
In the case of `CCCCCCCCCC(=O)OC`, the Potency entry is “inactive”.
As to `Cc1cccc(C(=O)O)c1`, the Potency entry was “inactive”.
Same read-out and setting: the same measure for `c1ccc(Nc2ccccc2)cc1`: 19.5 µM (active) and inactive; for `CCCC(=O)O`: “inactive”.
In the case of `O=[N+]([O-])c1ccc2c(c1)Cc1ccccc1-2`, the Potency result is “inactive”.
`OCCO`: the “cytotoxicity increase” value was -20.9% (inactive).

The next assay is described as follows: qHTS RealTime-Glo MT Cell Viability Assay in HEK293 cells - 16 hour (AID 1224872). Further: nearly all actives have a fitted effect of over 50% in size. On activity change, negative = cytotoxicity: top concentration of the series differs between compounds. The conditions noted are these: RealTime-Glo luminescence; series mostly up to 76.8 µM; activity change, negative = cytotoxicity: at the top concentration. The essentials:
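Cells + reagent dispensed (600 cells/well, HEK293) → 5 h at 37 C/5% CO2 → 23 nL compound in DMSO pinned → 40 h at 37 C → luminescence read at 0, 8, 16, 24, 32, 40 h.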
In general terms: qHTS replaces the single test concentration by a dilution series.
For the compound `CC1=CCC(C(C)(C)O)CC1` (centres undefined), the Potency entry was “inactive”.
`Nc1ncn([C@@H]2O[C@H](CO)[C@@H](O)[C@H]2O)c(=O)n1`: the “activity change, negative = cytotoxicity” value is -8.08% [at 35.3 µM] (inactive).
Turning to `CCOC(=O)C(C#N)=C(c1ccccc1)c1ccccc1`, the Potency entry is “inactive”.
On the same count and under the same terms, the same measure for `CCC(C)(O)CCCC(C)C` (centres undefined): “inactive”; for `CCCCNS(=O)(=O)c1ccccc1`: “inactive and 7.76 µM (active)”; for `CC(C)CC(C)(O)C#CC(C)(O)CC(C)C` (centres undefined): “inactive”.
`c1ccc2c(c1)c1cccc3ccc4cccc2c4c31`: the “activity change, negative = cytotoxicity” value was 6.79% (inactive).
Regarding `O=C(/C=C/c1ccccc1)OCc1ccccc1`, the Potency entry is “inactive”.
Consider `CC(C)(C)NC(=O)[C@H]1CC[C@H]2[C@@H]3CC[C@H]4NC(=O)C=C[C@]4(C)[C@H]3CC[C@]12C`, for which the Potency entry is “inactive”.
For the compound `CCCc1c(OCCCCc2nn[nH]n2)ccc(C(C)=O)c1O`, the Potency result was “inactive”.
Still for that read-out and setting: in the case of `CCCCCCCCCCCO` it was “inactive”; in that of `COc1ccc(OC)c(C(O)CNC(=O)CN)c1` (centres undefined), “inactive”; in that of `COC(=O)Nc1nc2ccc(S(=O)c3ccccc3)cc2[nH]1` (centres undefined), 1.34 µM (active).
Same read-out and setting: the same measure for `Cc1ncc[nH]1`: “inactive”.
As to `Cc1ccc(C(=O)c2cc(O)c(O)c([N+](=O)[O-])c2)cc1`, the Potency entry was “inactive”.
Consider `CN1C(C(=O)Nc2ccccn2)=C(O)c2ccccc2S1(=O)=O`, for which the Potency entry was “inactive”.
On the same count and under the same terms, in the case of `Cc1c(OCC(F)(F)F)ccnc1CS(=O)c1nc2ccccc2[nH]1` (centres undefined) it was 19.5 µM (active) and 23.9 µM (active); in that of `Nc1ccc(Nc2ccccc2)cc1`, 43.2 µM (active); in that of `COc1cc([C@@H]2c3cc4c(cc3[C@H](O)[C@H]3COC(=O)[C@H]23)OCO4)cc(OC)c1OC`, “inactive”.
The same measure, in the same setting: in the case of `CC(C)OC=O` it was “inactive”.
Still for that read-out and setting: in the case of `OC(CCl)CCl` it was “inactive”; in that of `CC(C)OB(OC(C)C)OC(C)C`, “inactive”; in that of `C[Si](C)(C)O[Si](C)(C)C`, “inactive”.
For the compound `c1cc(-c2ccncc2)ccn1`, the Potency entry was “inactive”.
Same read-out and setting: the same measure for `NNc1ccc(C(=O)O)cc1`: “inactive”; for `O=C(OCc1ccccc1)c1ccccc1O`: “inactive”.
As for `NC=O`, the Potency result is “inactive”.
`Cc1cc2nc3c(=O)[nH]c(=O)nc-3n(C[C@H](O)[C@H](O)[C@H](O)CO)c2cc1C`: the Potency entry was “inactive”.
Same read-out and setting: the same measure for `Nc1ncnc2nc[nH]c12`: “inactive”; for `CC(CCC(=O)O)(c1ccc(O)cc1)c1ccc(O)cc1`: “inactive”; for `C=C(C)C1CC=C(C)CC1` (centres undefined): “inactive”.
Regarding `Cc1[nH]c(=O)c(C#N)cc1-c1ccncc1`, the “activity change, negative = cytotoxicity” value was -5.25% [at 35.3 µM] (inactive).
On to `O=C(c1ccccc1)c1ccc(O)cc1O`, for which the Potency entry is “inactive”.
With `CCCCCCCCCC(=O)OC`, the Potency result was “inactive”.
For the compound `Cc1cccc(C(=O)O)c1`, the Potency result was “inactive”.
Still for that read-out and setting: in the case of `c1ccc(Nc2ccccc2)cc1` it was 17.4 µM (active) and inactive; in that of `CCCC(=O)O`, “inactive”; in that of `O=[N+]([O-])c1ccc2c(c1)Cc1ccccc1-2`, “inactive”.
In the case of `OCCO`, the Potency entry was “inactive”.
